D2 antag – HTS Assay for Allosteric Antagonists of the Human D2 Dopamine Receptor: Primary Screen for Antagonists; HEK293 TREx D2 cells, calcium flux, dopamine EC80; inhibition, % at 10 µM; 340,000 compounds, 2% hits; in the data active = inhibition above about 30%; inactive = below that, where a call was filed
Target sequence (P14416 whole entry, looked up): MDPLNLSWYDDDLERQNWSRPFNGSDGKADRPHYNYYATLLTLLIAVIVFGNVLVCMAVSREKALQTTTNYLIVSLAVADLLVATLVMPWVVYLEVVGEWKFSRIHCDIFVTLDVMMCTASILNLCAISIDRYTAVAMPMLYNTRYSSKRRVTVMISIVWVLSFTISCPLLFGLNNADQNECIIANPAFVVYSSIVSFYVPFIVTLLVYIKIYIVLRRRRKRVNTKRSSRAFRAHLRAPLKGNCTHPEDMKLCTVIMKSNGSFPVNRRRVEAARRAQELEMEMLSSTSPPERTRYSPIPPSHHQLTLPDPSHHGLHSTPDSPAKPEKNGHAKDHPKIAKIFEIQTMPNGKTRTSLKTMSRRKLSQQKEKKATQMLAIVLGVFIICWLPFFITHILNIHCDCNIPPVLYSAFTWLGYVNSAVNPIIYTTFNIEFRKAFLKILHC
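Inhibition of EC80 dopamine-driven calcium flux, recorded kinetically, defines activity here; cells are a tetracycline-induced HEK293 T-REx line expressing force-coupled D2.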
D2 ag-1 – Beta-Arrestin HTS for Positive Allosteric Modulators of the Human D2 Dopamine Receptor: Agonists; D(2) dopamine receptor (Homo sapiens), P14416; DiscoveRx PathHunter D2 beta-arrestin, luminescence, 90 min; 100% = 57 uM dopamine signal; activation, % (test concentration not listed); 360,000 compounds, 0.084% hits; AID 624465, 2012; in the data active = activation above about 40%
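DiscoveRx PathHunter D2 beta-arrestin cells (2,100/well) attached overnight, then compound-stimulated 90 min at 37 C in HBSS/10 mM HEPES/0.1% Tween-20 buffer; beta-galactosidase complementation read by luminescence after 1 h at ambient temperature. Dopamine 57 uM final (EC100) as control.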
D2 PAM-1 – Beta-Arrestin HTS for Positive Allosteric Modulators of the Human D2 Dopamine Receptor: Potentiators; D(2) dopamine receptor (Homo sapiens), P14416; DiscoveRx D2 beta-arrestin cells, luminescence, 90 min; 100% = 57 uM dopamine signal; potentiation, % (no concentration beside the values); 360,000 compounds, 0.23% hits; AID 624464, 2012; in the data active = potentiation above about 50%
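D2 cells co-treated with compound plus 50 nM dopamine (EC20) for 90 min at 37 deg C to detect potentiation. Beta-arrestin recruitment was read as enzyme-fragment luminescence after 1 h at ambient temperature. Full response was set by 57 uM dopamine.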
D2 ag-2 – HTS Assay for Allosteric Agonists of the Human D2 Dopamine Receptor: Primary Screen for Agonists; AID 485358, 2010; HEK293 T-REx D2 cells, calcium flux agonist mode; D(2) dopamine receptor (Homo sapiens), P14416; activation, % at 2 µM; 340,000 compounds, 0.53% hits;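 active = activation over 3 SD above normal in the single-dose calcium agonist read, cut at about 30% in these data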
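Tetracycline-induced HEK293 Trex cells with D2 receptor force-coupled to calcium signaling, plated overnight at 30 C and loaded with no-wash calcium dye. Calcium flux read kinetically for 180 s after compound addition; responses flag agonists.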
D2 PAM-2 – HTS Assay for Positive Allosteric Modulators of the Human D2 Dopamine Receptor: Primary Screen for Potentiators; HEK293 T-REx D2, calcium flux, EC20 dopamine potentiation; D(2) dopamine receptor (Homo sapiens), P14416; 340,000 compounds, 0.34% hits; potentiation, % at 10 µM;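 active = potentiation over 3 SD above the plate norm, cut at about 30% in these data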
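Primary screen. Calcium kinetics in induced HEK293 T-REx D2 cells: compound pre-addition 180 s, EC20 dopamine, 180 s more.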
Large screens that a line does not name were inactive. Rows were chosen to be rich in hits. Some 2.4% of all compounds tested hit in one or more screens of this group.

O=C(O)COc1ccc2occ(C(=O)c3ccccc3)c2c1	D2 antag 38
CCN(CC)C(=O)c1cccc(-c2csc(C(C)(O)c3cccc(F)c3)n2)c1 (centres undefined)	D2 ag-1 inconclusive (no result: D2 antag, D2 ag-2, D2 PAM-2)
COc1ccc(C(=O)Oc2ccc3c(c2)OCO3)cc1OC	none
CCOC(=O)C1(CCc2ccccc2)CCN(Cc2cccc3nccnc23)CC1	D2 antag 65
COc1cc(Cl)ccc1OCc1cc(C(=O)N2CCN(C)C(=O)[C@@H]2C)no1	none (no result: D2 antag, D2 ag-2, D2 PAM-2)
COc1ccc(NC(=O)CN2C(=O)C(C)(C)c3cc(S(=O)(=O)N4CCCCC4)ccc32)cc1Cl	none (no result: D2 antag, D2 ag-1, D2 PAM-1)
CC(O)C(O)C(O)C(O)C1NCCS1 (centres undefined)	D2 antag 79
Cc1noc(C(=O)Nc2ccc3c(c2)OCO3)c1Cl	D2 antag 54.4
CCOC(=O)c1cccc(NC(=O)[C@H](CSCc2ccccc2)N2Cc3ccccc3C2=O)c1	none (no result: D2 antag, D2 ag-1, D2 PAM-1)
COc1ccc(C(C#N)(CCC#N)CCC#N)cc1OC	D2 antag 80
Cc1ccc(C(=O)NC(=S)N2CCN(c3ccc([N+](=O)[O-])cc3)CC2)cc1	none
O=C(NCc1cccc(Cl)c1)c1cnc(N2CCCCC2)c2ccccc12	none (no result: D2 antag, D2 ag-1, D2 PAM-1)
O=C(NC1(C(F)(F)F)NC(=O)N(Cc2cccnc2)C1=O)c1ccc(F)cc1 (centres undefined)	D2 PAM-2 39
Cc1ccc(C2=NN(C(=O)CSc3nnnn3C)C(c3ccco3)C2)cc1 (centres undefined)	D2 antag 43
CN1CCN(C2Cc3ccccc3Sc3cc(C(F)(F)F)ccc32)CC1 (centres undefined)	none (no result: D2 antag, D2 ag-2, D2 PAM-2)
CCN(CC)S(=O)(=O)c1ccc(OC)c(NC(=O)c2cc([N+](=O)[O-])ccc2N2CCOCC2)c1	none (no result: D2 antag, D2 ag-2, D2 PAM-2)
COc1ccc(NS(=O)(=O)c2ccc3[nH]c4c(c3c2)CCCCC4)cc1	none (no result: D2 antag, D2 ag-1, D2 PAM-1)
Cc1cccc(N2CCN(C(=O)c3oc(=O)c4ccccc4c3-c3ccccc3)CC2C)c1 (centres undefined)	none (no result: D2 antag, D2 ag-1, D2 PAM-1)
c1cnc2c(C3NCCc4c3[nH]c3ccccc43)cccc2c1 (centres undefined)	D2 antag 35.8
C=CCN(CC=C)CCOc1cccc2ccccc12	D2 ag-2 35.2
COc1ccc(Cc2c(C(C)(C)C)nc3ccc(Cl)cn23)c(C)c1	none (no result: D2 antag, D2 ag-2, D2 PAM-2)
C=CCNCCOc1ccc(C)cc1[N+](=O)[O-]	D2 antag 45.8
COc1cc2c(cc1OC)CN(C(=O)CSc1ccc(F)cc1)CC2	D2 antag 61.3
O=[N+]([O-])c1cccc(-c2nnc(C34CC5CC(CC(C5)C3)C4)o2)c1	none
CCOc1ccc(CN(C)c2nc(-c3cccnc3)nc3ccccc23)cc1OC	D2 antag 36
CC(C)CCNC(=O)c1ccc2c(c1)N(C)C(=O)c1ccccc1S2	D2 antag 47
O=C(COC(=O)C1CCN(c2ccc(C(F)(F)F)cn2)CC1)NCc1cccc(Cl)c1	D2 antag 34
COc1ccccc1CNC(=O)CN1N=C(c2ccccc2)CCC1=O	none (no result: D2 antag, D2 ag-1, D2 PAM-1)
Cc1ccc(S(=O)(=O)N2CCN(C(=O)COC(=O)/C=C/c3ccc(F)cc3)CC2)c(C)c1	none
Nc1c(-c2nc(-c3cccs3)no2)nnn1-c1cccc(Cl)c1	none (no result: D2 antag, D2 ag-1, D2 PAM-1)
CCC(=O)N1c2ccccc2CC1C(=O)NCc1ccccc1Cl (centres undefined)	none (no result: D2 antag, D2 ag-1, D2 PAM-1)
C=CCNCCCCOc1ccc(OCc2ccccc2)cc1	none
CCN(CC(=O)Nc1c(F)cccc1F)C(=O)Cc1csc(-c2ccccc2)n1	D2 antag 35.3
Cc1cc(C)c2c(-n3cccc3)c(C(=O)NCCc3ccc(Cl)cc3)sc2n1	none (no result: D2 antag, D2 ag-1, D2 PAM-1, D2 PAM-2)
COc1ccc(NC(=O)CSc2ccc(-c3ccccn3)nn2)cc1OC	D2 ag-1 54.3, D2 PAM-1 inconclusive
